Bioassay records as filed in PubChem BioAssay.
Cy5 interf NS3h = Cy5 fluorescence interference, HCV helicase counter-screen. Cy5-dT15 DNA with NS3h; actives lie on both sides; signal over control mean, under 1 quenches. fluorescence interference ratio at 100 µM. AID 720488. 16,000 tested, 6% active;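 active = compound fluorescence over control fluorescence at most 0.8, a quencher, or at least a set upper limit, an enhancer; inactive = ratio between 0.8 and the set upper limit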
NS3h inh CB = blocks HCV NS3 helicase binding to DNA; NS3h Cy5-dT15 DNA binding, fluorescence polarization; inhibition, % at 100 µM; 16,000 tested, 1.6% active;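 active = inhibition above the average over every tested compound plus 3 SD, cut at about 40% in these data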
Hits are given with their value; i = inactive. An excerpt weighted towards active compounds, which were near 6.8% of everything screened.

SMILES	Cy5 interf NS3h	NS3h inh CB
Cc1ccc(CC2C(=O)N(c3ccc(I)cc3)C(=O)C2C)cc1 (stereo unspecified)	i	i
CN(C)c1ccc(C(=O)N2CCN(c3ccc(F)cc3)CC2)cc1	0.75	i
O=C1NN(c2ccccc2)C(=O)/C1=C/c1ccc(OCc2ccccc2F)cc1	i	i
CCOC(=O)C1=C(C)N=c2s/c(=C\c3ccc(N(C)C)o3)c(=O)n2C1c1ccc(OCC)cc1 (stereo unspecified)	0.8	i
CCOC(=O)c1ccc(NC(=O)CN(c2ccc(OCC)cc2)S(=O)(=O)c2ccc(SC)cc2)cc1	i	i
COc1ccc(-n2c(O)c(C=Nc3ccc(Cl)cc3)c(=O)[nH]c2=O)cc1	0.78	i
Cc1ccc(C(O)(CNCc2ccccc2)c2ccc(Br)cc2)cc1 (stereo unspecified)	i	i
O=C(/C=C\Nc1ccccc1O)c1ccc2c(c1)OCO2	i	i
CC(O)c1cccc(NC(=O)c2cc3n(n2)C(C(F)(F)F)CC(c2ccc(Cl)cc2)N3)c1 (stereo unspecified)	i	i
COc1cccc(NC(=O)/C(=C/c2ccccc2)c2ccccc2)c1	i	i
COc1ccc(OC)c(N(CC(=O)NC(C)c2ccccc2)S(C)(=O)=O)c1 (stereo unspecified)	i	i
O=[N+]([O-])c1cccc(CN2CCN(Cc3cc(Br)ccc3O)CC2)c1	i	i
CCc1nnc(NS(=O)(=O)c2ccc(NC(=S)NC(=O)/C=C/c3ccc(C(C)C)cc3)cc2)s1	i	44
CS(=O)(=O)N(CC(=O)N1CCOCC1)c1ccc(Cl)cc1	i	i
COc1ccc(OC)c(NC(=O)CN(c2cccc([N+](=O)[O-])c2)S(=O)(=O)c2ccccc2)c1	0.67	i
CC(Sc1nnc(-c2cccnc2)o1)C(=O)c1ccccc1 (stereo unspecified)	i	i
O=C(Nc1ccc2c(c1)C(=O)N(c1ccccc1)C2=O)c1ccc2c(c1)C(=O)N(c1ccccc1)C2=O	i	i
CS(=O)(=O)N(CC(=O)O)c1cccc(C(F)(F)F)c1	i	i
CCCOc1ccc(C2C3=C(CC(C)(C)CC3=O)OC3=C2C(=O)CC(C)(C)C3)cc1OCC	0.78	i
COc1ccc(Br)cc1CN1CCN(S(C)(=O)=O)CC1	0.675	i
O=C1N/C(=N/N=C\c2ccccc2O)SC1Cc1ccc(Br)cc1 (stereo unspecified)	i	52
COc1cc(NC(C)=O)c(Cl)cc1NC(=O)c1ccccc1	i	i
CCOC(=O)c1c(NC(=O)Cc2ccccc2)sc(C(=O)Nc2cc(C(F)(F)F)ccc2Cl)c1C	i	i
Cc1cc(C)n2nc(-c3ccc(F)cc3)cc2n1	0.67	i
Cc1ccc(N2C(=O)CC(NCc3ccccc3)C2=O)cc1 (stereo unspecified)	i	i
SMILES	Cy5 interf NS3h	NS3h inh CB
O=C(CC1S/C(=N/N=C\c2ccccc2)NC1=O)Nc1ccccc1F (stereo unspecified)	1.2	i
O=C(NC(c1ccccc1)c1ccccc1)C1CC1c1ccccc1 (stereo unspecified)	0.683	i
CCOc1ccc(C(=O)COC(=O)c2cccc(I)c2)cc1	i	i
Cc1nnc(Nc2ccc3c(c2)ncn3C)c2ccccc12	1.2	i
Cc1ccc(C)c(NC(=O)c2sc3cc(C)ccc3c2Cl)c1	i	i
NC(=S)N/N=C\c1cc2c(cc1[N+](=O)[O-])OCO2	0.79	i
O=C1c2ccccc2C(=O)C1(Nc1ccc(F)cc1)c1ccccc1	i	i
Cc1ccc(N2C(=O)NC(=O)/C(=C\c3ccc(Cl)cc3)C2=O)cc1	i	i
O=C(NCc1ccc(Cl)cc1)c1ccc(I)cc1	i	i
COc1ccc(C(=O)c2ccc(N3CCN(C(=O)c4ccccc4)CC3)c(F)c2)cc1Br	i	i
Cc1ccc(C2CC(C(F)(F)F)n3nc(C(=O)Nc4ccc(F)cc4F)cc3N2)cc1 (stereo unspecified)	0.569	i
CCOC(=O)C1=C(C)N=c2s/c(=C\c3ccc([N+](=O)[O-])o3)c(=O)n2C1c1cccs1 (stereo unspecified)	i	i
COc1ccc(N2C(=O)C3C4c5ccccc5C(C)(c5ccccc54)C3C2=O)cc1 (stereo unspecified)	i	i
Cn1c(-n2c(CCCN3C(=O)c4ccccc4C3=O)nc3ccccc3c2=O)nc2ccccc21	0.674	i
COc1ccc(-c2nnc(Nc3ccc4c(c3)nc(C)n4C)c3ccccc23)cc1	i	i
Cn1ccnc1SCC(=O)c1ccc(Br)cc1	0.77	i
Cc1ccc(NCCC(=O)c2cccc([N+](=O)[O-])c2)cc1Cl	i	i
C=CCn1c(SCC(=O)O)nnc1-c1ccc(OC)cc1	i	i
O=C(NC1CCCCC1)c1ccc(Cl)c(Cl)c1	i	i
Cc1ccc(N2C(=O)CC(NCc3cccnc3)C2=O)cc1 (stereo unspecified)	1.3	i
Cc1ccc(NC(=O)CN(c2ccc(Oc3ccccc3)cc2)S(C)(=O)=O)cc1	i	i
Cc1nc2c(C)c(-c3ccccc3)[nH]n2c(=O)c1C	i	i
O=C(Nc1ccc2nn(-c3ccccc3)nc2c1)C(Cl)(Cl)Cl	0.689	i
COc1ccc(CN2CCN(Cc3ccccc3C)CC2)cc1OC	i	i
COc1ccc(/C=C/C(=O)N2CCC(C)CC2)cc1Br	0.624	i
COc1ccc(NC(=O)/C(C#N)=C\c2ccc(-c3cccc(C(=O)O)c3)o2)cc1	i	i
